PubChem BioAssay (NCATS)
Where “and” joins values, the source holds several entries; their conditions need not be identical. Identical values can stand only once. Records with an inconclusive call do not appear. Entries that show only a call come without a potency. More than one record can exist for a structure, and the calls need not agree. Calls of active or inactive are those of the source. Calls follow the shape of the dose curve; as a rule, active = well fitted inhibition curve with a large enough effect; inconclusive = small, poorly fitted or top-dose-only effect; inactive = flat fitted curve, though single readings scatter.

Legend:
Assay in all cases: qHTS profiling for inhibitors of Plasmodium falciparum proliferation (AID 504749); also: nearly all actives have a fitted effect of over 60% in size
Details in all cases: P. falciparum in erythrocytes, SYBR Green DNA, 72 h; series mostly up to 28.7 µM
CP315 = tested on: CP315
Summary of the method: (§1)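 SYBR Green fluorescence (ex 485 nm, em 535 nm) reports parasite DNA after 72 h compound exposure of infected red cells at 0.3% parasitemia, 2.5% hematocrit; signal normalized to 0.29 uM artemisinin and vehicle wells.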

CP325 = tested on: CP325
Summary of the method: as §1

CP329 = tested on: CP329
Summary of the method: as §1

CP335 = tested on: CP335
Summary of the method: as §1

DFO2036 = tested on: DFO2036
Summary of the method: as §1

DIV14 = tested on: DIV14
Summary of the method: as §1

DIV17 = tested on: DIV17
Summary of the method: as §1

DIV30 = tested on: DIV30
Summary of the method: as §1

Dd2 = tested on: Dd2
Summary of the method: as §1

ECU = tested on: ECU
Summary of the method: as §1
Potency is read from the fitted curve at half-maximal effect.

S=C(S)N1CCNCC1
Potency (CP315): inactive | Potency (CP325): inactive | Potency (CP329): inactive | Potency (CP335): inactive | Potency (DFO2036): inactive | Potency (DIV14): inactive | Potency (DIV17): inactive | Potency (DIV30): inactive | Potency (Dd2): inactive | Potency (ECU): inactive

C[C@H]1CC[C@@H]2[C@@H](C)[C@H]3[C@H](C[C@H]4[C@@H]5CC=C6CC(O[C@@H]7O[C@H](CO)[C@H](O)[C@H](O[C@@H]8O[C@H](CO)[C@@H](O)[C@H](O)[C@H]8O)[C@H]7O[C@H]7O[C@@H](C)[C@H](O)[C@@H](O)[C@H]7O)CC[C@]6(C)[C@H]5CC[C@]34C)N2C1 (stereo not given in full)
Potency (CP315): inactive | Potency (CP325): inactive | Potency (CP329): inactive | Potency (CP335): inactive | Potency (DFO2036): inactive | Potency (DIV14): inactive | Potency (DIV17): inactive | Potency (DIV30): inactive | Potency (Dd2): inactive | Potency (ECU): inactive

CCC(N)Cc1c[nH]c2ccccc12 (stereo not given)
Potency (CP315): inactive | Potency (CP325): inactive | Potency (CP329): inactive | Potency (CP335): inactive | Potency (DFO2036): inactive | Potency (DIV14): inactive | Potency (DIV17): inactive | Potency (DIV30): inactive | Potency (Dd2): inactive | Potency (ECU): inactive

CNC1(c2ccccc2Cl)CCCCC1=O (stereo not given)
Potency (CP315): inactive | Potency (CP325): inactive | Potency (CP329): inactive | Potency (CP335): inactive | Potency (DFO2036): inactive | Potency (DIV14): 9.53 µM (active) and inactive | Potency (DIV17): 13.5 µM (active) | Potency (DIV30): inactive | Potency (ECU): inactive

ClC(Cl)(Cl)Cl
Potency (CP315): inactive | Potency (CP325): inactive | Potency (CP329): inactive | Potency (CP335): inactive | Potency (DFO2036): inactive | Potency (DIV14): inactive | Potency (DIV17): inactive | Potency (DIV30): inactive | Potency (Dd2): inactive | Potency (ECU): inactive

CNC(C)C(O)c1ccc(O)cc1 (stereo not given)
Potency (CP315): inactive | Potency (CP325): inactive | Potency (CP329): inactive | Potency (CP335): inactive | Potency (DFO2036): inactive | Potency (DIV14): inactive | Potency (DIV17): inactive | Potency (DIV30): inactive | Potency (Dd2): inactive | Potency (ECU): inactive

C[N+]1(C)C2CCC1CC(OC(=O)c1c[nH]c3ccccc13)C2 (stereo not given)
Potency (CP315): inactive | Potency (CP325): inactive | Potency (CP329): inactive | Potency (CP335): inactive | Potency (DFO2036): inactive | Potency (DIV14): inactive | Potency (DIV17): inactive | Potency (DIV30): inactive | Potency (Dd2): inactive | Potency (ECU): inactive

COc1ccc2c3c1O[C@H]1C(=O)CC[C@H]4[C@@H](C2)N(C)CC[C@]314
Potency (CP315): inactive | Potency (CP325): inactive | Potency (CP329): inactive | Potency (CP335): inactive | Potency (DFO2036): inactive | Potency (DIV14): inactive | Potency (DIV17): inactive | Potency (DIV30): inactive | Potency (Dd2): inactive | Potency (ECU): inactive

CCCC(=O)OC(C(Cl)(Cl)Cl)P(=O)(OC)OC (stereo not given)
Potency (CP329): inactive | Potency (CP335): inactive | Potency (DFO2036): inactive | Potency (DIV14): inactive | Potency (DIV17): inactive | Potency (DIV30): inactive | Potency (Dd2): inactive | Potency (ECU): inactive

O=c1[nH]cc(N(CCCl)CCCl)c(=O)[nH]1
Potency (CP315): inactive | Potency (CP329): inactive | Potency (CP335): inactive | Potency (DFO2036): inactive | Potency (DIV14): inactive | Potency (DIV17): inactive | Potency (DIV30): inactive | Potency (Dd2): inactive | Potency (ECU): inactive

[Cl-].[Cl-].[Hg+2]
Potency (DFO2036): 11.2 µM (active) | Potency (DIV30): 15.1 µM (active) | Potency (Dd2): 12.6 µM (active) | Potency (ECU): 6.31 µM (active)

C=CCC1(C(C)CCC)C(=O)N=C(S)NC1=O (stereo not given)
Potency (CP335): inactive | Potency (DFO2036): inactive | Potency (Dd2): inactive | Potency (ECU): inactive

O=C1CC[C@@]2(O)C3Cc4ccc(O)c5c4C2(CCN3CC2CC2)[C@H]1O5 (stereo not given in full)
Potency (CP315): inactive | Potency (CP325): inactive | Potency (CP329): inactive | Potency (DFO2036): inactive | Potency (DIV14): inactive | Potency (DIV17): inactive | Potency (DIV30): inactive | Potency (Dd2): inactive | Potency (ECU): inactive

CCC1C(C)=NN=C(c2ccc(OC)c(OC)c2)c2cc(OC)c(OC)cc21 (stereo not given)
Potency (CP315): inactive | Potency (CP325): inactive | Potency (CP329): inactive | Potency (CP335): inactive | Potency (DFO2036): inactive | Potency (DIV30): inactive | Potency (Dd2): inactive

F/C(COc1ccc2c(c1)[nH]c1ccccc12)=C1/CN2CCC1CC2
Potency (CP325): inactive | Potency (DFO2036): 11.2 µM (active) | Potency (DIV14): 4.26 µM (active) | Potency (DIV17): 6.75 µM (active) | Potency (DIV30): 10.7 µM (active) | Potency (Dd2): 5.62 µM (active)

CCN(CC)C(=O)/C(Cl)=C(\C)OP(=O)(OC)OC
Potency (DFO2036): inactive | Potency (Dd2): inactive | Potency (ECU): inactive

CC1CCC(C(C)C)C(OC(=O)c2ccccc2N)C1 (stereo not given)
Potency (CP315): inactive | Potency (CP325): inactive | Potency (CP329): inactive | Potency (CP335): inactive | Potency (DFO2036): inactive | Potency (DIV17): inactive | Potency (DIV30): inactive | Potency (ECU): inactive

CC(C)Nc1ccc(Nc2ccccc2)cc1
Potency (CP315): 4.78 µM (active) | Potency (CP325): 6.01 µM (active) | Potency (CP329): 6.01 µM (active) | Potency (DFO2036): 5.01 µM (active) | Potency (DIV14): 12 µM (active) | Potency (DIV17): 13.5 µM (active) | Potency (DIV30): 4.78 µM (active) | Potency (Dd2): 10 µM (active) | Potency (ECU): 11.2 µM (active)

CCC(=O)O[C@@](Cc1ccccc1)(c1ccccc1)[C@@H](C)CN(C)C
Potency (CP315): inactive | Potency (CP325): inactive | Potency (CP329): inactive | Potency (CP335): inactive | Potency (DFO2036): inactive | Potency (ECU): inactive

Cc1sc2ccccc2c1CC1=NCCN1
Potency (CP315): inactive | Potency (CP325): inactive | Potency (CP329): inactive | Potency (CP335): inactive | Potency (DFO2036): inactive | Potency (DIV30): inactive | Potency (Dd2): inactive | Potency (ECU): inactive

c1csc(C2(N3CCCCC3)CCCCC2)c1
Potency (CP315): inactive | Potency (CP325): inactive | Potency (CP329): inactive | Potency (CP335): inactive | Potency (DFO2036): inactive | Potency (DIV17): inactive | Potency (DIV30): inactive | Potency (ECU): inactive

CCOP(=O)(OCC)O/C(=C/Cl)c1ccc(Cl)cc1Cl
Potency (CP315): inactive | Potency (CP325): inactive | Potency (CP329): inactive | Potency (DFO2036): inactive | Potency (Dd2): inactive | Potency (ECU): inactive

N#CC(C#N)=Cc1cc(O)c(O)c(O)c1
Potency (CP335): 6.75 µM (active) | Potency (DIV14): 13.5 µM (active) | Potency (DIV17): 10.7 µM (active) | Potency (Dd2): 6.31 µM (active) | Potency (ECU): inactive

CC(C)(C)c1cc(O)ccc1O
Potency (CP315): inactive | Potency (CP329): inactive | Potency (CP335): 5.36 µM (active) | Potency (DFO2036): 8.91 µM (active) | Potency (DIV14): 6.01 µM (active) and 12 µM (active) | Potency (DIV17): 5.36 µM (active) | Potency (DIV30): 9.53 µM (active) | Potency (Dd2): 4.47 µM (active) | Potency (ECU): 7.94 µM (active)

CCCCCCCCCC(=O)O[C@H]1CC[C@H]2[C@@H]3CCC4=CC(=O)CC[C@]4(C)[C@H]3CC[C@]12C
Potency (CP315): inactive | Potency (CP325): inactive | Potency (CP329): inactive | Potency (DFO2036): inactive | Potency (DIV14): inactive | Potency (DIV17): inactive | Potency (DIV30): inactive | Potency (Dd2): inactive | Potency (ECU): inactive

CCOc1ccc2c3c1O[C@H]1[C@@H](O)C=C[C@H]4[C@@H](C2)N(C)CC[C@@]341
Potency (CP329): inactive | Potency (CP335): inactive | Potency (DFO2036): inactive | Potency (DIV14): 15.1 µM (active) | Potency (Dd2): inactive | Potency (ECU): inactive

Oc1cc(Cl)c(Cl)cc1Cl
Potency (CP315): inactive | Potency (CP325): inactive | Potency (CP329): inactive | Potency (CP335): inactive | Potency (DFO2036): inactive | Potency (DIV30): inactive | Potency (Dd2): inactive | Potency (ECU): inactive

c1cc2c(c(NC3=NCCN3)c1)CCCC2
Potency (CP325): inactive | Potency (CP335): inactive | Potency (DFO2036): inactive | Potency (DIV14): 15.1 µM (active) | Potency (Dd2): inactive | Potency (ECU): inactive

CCNC(C)Cc1cccc(C(F)(F)F)c1 (stereo not given)
Potency (CP315): inactive | Potency (CP325): inactive | Potency (CP329): inactive | Potency (DFO2036): inactive | Potency (DIV14): inactive | Potency (DIV17): inactive | Potency (DIV30): inactive | Potency (Dd2): inactive

CNC(=O)Oc1ccccc1C(=O)Nc1ccccc1
Potency (CP325): inactive | Potency (CP329): inactive | Potency (CP335): inactive | Potency (DFO2036): inactive | Potency (ECU): 11.2 µM (active)
